# SMN2 splice enh = enhancers of SMN2 splice variant expression. Potency, µM (highest dose often 46.1 µM), for inactives: at the top dose activity change, positive = activation, most hits filed as activators. AID 1458. 210,000 tested, 2.8% active. HEK293 SMN2-luciferase splicing reporter, luminescence, 30-36 h; also: % of control where 0% means no effect; nearly all actives have a fitted effect of over 55% in size
#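 HEK293 cells carry an SMN2 […]–luciferase reporter in which exon 7 inclusion puts luciferase in frame. Cells were plated 10-12 h before compound addition, then incubated 30-36 h at 37C. ONE-Glo luminescence was read; sodium butyrate at 4.5 mM final served as control.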
# KinaseGlo FLuc = blocks Kinase-Glo luciferase, a counter-screen artifact | Q27757 | Kinase-Glo luciferase, ATP luminescence, 8 min | Potency, µM (top dose mostly 38.3 µM), inactives show at the top dose activity change, negative = inhibition, most hits filed as inhibitors | 200,000 tested, 0.28% active | AID 1379; also: % is scaled to controls: 0 for no effect and ±100 for the full control effect; nearly all actives have a fitted effect of over 60% in size
#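 Compound is pinned into ATP-containing buffer (10 uM ATP, imidazole pH 7.2, 7 mM MgCl2). Kinase-Glo luciferase reagent is then added. Light output is recorded following an 8-min room-temperature incubation.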
# Rab9 promoter act = activates the Rab9 promoter | Huh7 Rab9 promoter-luciferase reporter, luminescence, 24 h | Potency, µM (series often up to 9.22 µM), inactives show at the highest dose activation, negative = inhibition, usual class: activators | 320,000 tested, 2.8% active; also: % of control where 0% means no effect; nearly all actives have a fitted effect of over 60% in size
#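 Rab9 promoter-driven luciferase in stably transfected Huh7 cells; 1500 cells/well rested 2 h, exposed to compound in DMSO for 24 h at 37 °C, 5% CO2. Luminescence read 10 min after adding luciferase reagent at ambient temperature.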
# FLuc modulator = inhibits or activates purified firefly luciferase, miR-21 counter-screen | purified FLuc, Km substrates, luminescence inhibition | Potency, µM (series often up to 57.5 µM), inactives show at the top dose activity change, negative = inhibition, hits mostly inhibitors | 360,000 tested, 6.9% active;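 also: plate controls were vehicle for no effect and reference inhibitor for full effect; nearly all actives have a fitted effect of over 55% in size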
# Target sequence (P08659 whole entry, looked up): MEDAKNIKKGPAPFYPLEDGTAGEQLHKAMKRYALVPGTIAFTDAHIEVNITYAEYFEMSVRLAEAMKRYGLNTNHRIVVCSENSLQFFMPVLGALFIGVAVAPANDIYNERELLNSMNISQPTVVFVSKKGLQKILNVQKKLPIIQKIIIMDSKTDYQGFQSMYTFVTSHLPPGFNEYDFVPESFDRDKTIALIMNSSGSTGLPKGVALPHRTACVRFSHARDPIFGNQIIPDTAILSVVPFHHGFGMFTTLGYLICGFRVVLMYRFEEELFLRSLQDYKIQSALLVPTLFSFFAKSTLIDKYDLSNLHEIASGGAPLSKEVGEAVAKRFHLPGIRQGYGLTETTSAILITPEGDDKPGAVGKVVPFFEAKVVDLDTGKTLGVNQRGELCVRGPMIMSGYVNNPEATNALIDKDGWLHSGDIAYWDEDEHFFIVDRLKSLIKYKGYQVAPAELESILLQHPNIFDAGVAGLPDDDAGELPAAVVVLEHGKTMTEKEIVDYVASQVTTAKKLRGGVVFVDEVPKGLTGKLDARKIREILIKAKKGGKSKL
#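 Purified P. pyralis luciferase (10nM final) with 10uM D-luciferin and 10uM ATP (Km levels) in 50mM Tris acetate pH 7.5, 10mM Mg acetate, 0.01% Tween-20, 0.05% BSA; qHTS 6-point titration, ~60 µM downward; luminescence read.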
# ELG1 genotox = genotoxicity induction in ELG1-luciferase HEK293T cells; HEK293T ELG1-luciferase reporter, luminescence, 16 h; Potency, µM (top dose mostly 46 µM), for inactives: at the highest dose activity change, positive = activation, most hits filed as activators; 330,000 tested, 1.3% active; AID 504466; also: % of control where 0% means no effect; nearly all actives have a fitted effect of over 60% in size
#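 HEK293T cells expressing luciferase-tagged ELG1 were treated with compound or DMSO for 16 hr at 37°C. Luciferase activity was then read after 30 min with ONE-Glo at room temperature; rising signal flags genetic stress.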
# NPC1 prom act = activators of NPC1 promoter; Huh7 NPC1 promoter luciferase reporter, 24 h; Potency, µM (titrated, usually from 9.22 µM), for inactives: top-dose activation, hits mostly activators; 320,000 tested, 2.4% active; AID 485313; also: % of control where 0% means no effect; nearly all actives have a fitted effect of over 60% in size
#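 Cells: Huh7 expressing luciferase under the NPC1 promoter, 1500/well. Seeded 2 h, compound added, incubated 24 h at 37 °C. Luciferase reagent, 10 min ambient, then luminescence.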
# * hit, by the source's call; ? = inconclusive; · = no result shown; [ ] = remark or other dose. This is a sample that favours compounds with a hit; in the whole collection about 7.5% have one here. Calls follow the shape of the dose curve; as a rule, active = well fitted curve in the direction sought with a large enough effect; inconclusive = small, poorly fitted or top-dose-only effect, or another doubt; inactive = no such curve, though single readings can be large; an effect the other way counts as inactive or inconclusive. Potency is read from the fitted curve at half-maximal effect.
SMILES,SMN2 splice enh,KinaseGlo FLuc,Rab9 promoter act,FLuc modulator,ELG1 genotox,NPC1 prom act
Cc1cc(C)cc(NC(=O)CCN2CCCC2)c1,·,1.6%,-2.5%,-0.3%,-1.9%,-1.0%
COc1ccc(OC)c(C(=O)CSc2nnnn2C)c1,1.0%,-3.8%,5.4%,-0.9%,-2.2%,18.4%
CCCN1C=CC(=C2C(=O)c3ccccc3C2=O)C=C1,-79.0%,4.47µM*,0.0003µM*,0.0675µM*,-7.1%,3.16e-05µM*
CCOc1ncccc1C(=O)NCC(c1ccco1)N1CCCCC1 (centres undefined),·,·,·,·,-5.6%,·
COc1ccc(Cl)cc1N1C(=O)CC(N2CCN(S(=O)(=O)c3ccccc3F)CC2)C1=O (centres undefined),·,·,·,·,-0.5%,·
CCCc1cc(C(=O)Nc2cccc([N+](=O)[O-])c2)cs1,·,·,?,10.7µM*,13.9%,?
CCc1nnc(NC(=O)CSc2ccc(-c3cccs3)nn2)s1,-5.0%,2.0%,1.8%,10.7µM*,-14.4%,-0.4%
CN1CCN(c2ccc(NC(=O)CSc3ccccc3)cc2F)CC1,11.2µM*,-0.9%,1.41µM*,10.7µM*,2.06µM*,1.78µM*
O=C(NCCc1ccc(Cl)cc1)c1ccc(Br)s1,·,·,4.47µM*,?,?,3.98µM*
CCOC(=O)c1cnc(-n2nc(C)cc2C)nc1N(C)C,?,?,4.47µM*,5.36µM*,?,?
COc1ccc(NC(=O)Cc2coc3cc(C)c(C(C)C)cc23)cc1S(=O)(=O)N1CCOCC1,-69.6%,2.1%,-14.3%,?,0.6%,-0.6%
Cc1ccc(NC(=O)Cn2nnc(C(=O)NCCc3ccccc3)c2N)cc1C,·,·,·,-1.7%,·,·
O=C(O)c1ccc(/C=N/NC(=O)c2cc(-c3cccs3)nc3ccccc23)cc1,4.0%,0.2%,9.3%,6.01µM*,9.1%,1.9%
Fc1ccc(Cn2ccc(-c3cnc(-c4ccccc4)s3)n2)cc1,-27.5%,-2.2%,3.16µM*,10.7µM*,?,?
c1ccc(C[n+]2c(-c3ccccc3)csc2Nc2ccccc2)cc1,-17.5%,-0.4%,-0.6%,-11.1%,-3.6%,1.3%
CCOc1ccc(-c2cc(C(=O)O)c3ccccc3n2)c(OCC)c1,117.6%,-0.3%,-2.3%,16.9µM*,-1.7%,-1.2%
COc1ccc(-c2cc(C(=O)O)nc3ccc4ccccc4c23)cc1OC,14.9%,8.6%,2.8%,4.26µM*,4.6%,9.7%
Nc1ccc2nc(-c3ccc(Cl)cc3)[nH]c2c1,?,?,?,1.9µM*,16.4µM*,?
CCOC(=O)C1(CCOc2ccccc2)CCN(CC(O)CO)CC1 (centres undefined),·,·,1.7%,-0.4%,-3.8%,-0.1%
CC(CNC(=O)C1CCN(C(=O)N2CCOc3ccc(Cl)cc32)CC1)c1ccccc1 (centres undefined),·,·,·,-19.5%,·,·
O=C(N/N=C/C1C(c2ccccc2)C1(Cl)Cl)c1cccc(Cl)c1 (centres undefined),-7.5%,2.4%,-1.4%,-11.5%,3.5%,-0.3%
O=C(N/N=C/c1cccc(F)c1)c1ccc(Cl)cc1,15.8µM*,-1.7%,3.16µM*,2.39µM*,?,3.98µM*
Cc1ccc(-c2cc(-c3coc4ccc(Cl)cc4c3=O)c3c(n2)-c2ccccc2OC3)cc1,0.4%,·,·,-6.1%,·,·
Cc1ccc(-c2cc(C(=O)N/N=C/c3c(C)nn(-c4ccccc4)c3C)n[nH]2)s1,-71.2%,0.0%,-15.2%,10.7µM*,-5.1%,-12.3%
Nc1cc2nc[nH]c2cc1N,3.3%,-10.2%,11.2%,15.1µM*,18.8%,-7.0%
COc1ccc(C(=O)/C=C/Nc2ccc(S(=O)(=O)Nc3ncccn3)cc2)cc1,16.8%,3.2%,2.5%,?,6.4%,6.4%
CN1C/C(=C/c2cccnc2)C(=O)/C(=C/c2cccnc2)C1,-115.3%,2.9%,-45.7%,-2.3%,-14.3%,-23.9%
